According to PubChem BioAssay AID1347075 (National Center for Advancing Translational Sciences (NCATS), 2019):
About 5,500 (1.4%) of roughly 400,000 compounds were called active. Roughly 9% stayed inconclusive and do not appear here. The sample as a whole holds a higher share of actives than the screen did. Values without a mark were called inactive. Calls come from the whole dose curve; as a rule, active = well fitted cell-killing curve with a large enough effect; inconclusive = small, poorly fitted or top-dose-only effect, or effect the other way; inactive = flat fitted curve, though single readings scatter.

Assay: qHTS assay for MDR1-selective chemotherapeutics: Primary screen using the parental adenocarcinoma cell KB-3-1; note: nearly all actives have a fitted effect of over 60% in size
Conditions: KB-3-1 viability, CellTiter-Glo ATP luminescence, 72 h; series mostly up to 46.1 µM; activity change, negative = cytotoxic: at the top concentration
How it was run: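 Viability of parental KB-3-1 cells, measured by CellTiter-Glo luminescence, followed a 72 h incubation at 37 °C with pinned compounds in phenol-red-free DMEM containing 10% FBS.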
% is set by controls: 0 for no effect and ±100 for the full control effect; potency is the fitted concentration of half-maximal effect.

Compound	activity change, negative = cytotoxic [%]	Potency
CCC1CN(S(=O)(=O)c2cc(-c3cc(C)no3)ccc2C)c2cc(C)ccc2O1 (centres undefined)	-0.508	
CCc1nc2ccc(C(=O)N3CCN(c4cc(Cl)ccc4C)CC3)cc2nc1CC	0	
Cc1ccc(C(=O)CSc2nc(-c3ccccc3)nc3c2CCCC3)c(C)c1	-1.42	
CCOc1ccccc1N(CC)C(=O)c1cc2ccc3cccnc3c2[nH]1	-25	
Cc1ccn2c(-c3csc(Nc4ccc(C(=O)O)cc4)n3)c(C)nc2c1	-6.25	
O=C(NCc1ccccc1Cl)C1=Cc2cc(Br)ccc2OC1	-0.821	
Cc1ccc(OCC(=O)OCc2cc(=O)n3nc(C4CC4)sc3n2)cc1	0.043	
CC(=N\NC(=O)c1cc(Br)ccc1O)/C(=N/O)C(=O)Nc1ccccc1	-43.4	
COc1ccc(N(CC(=O)Nc2cc(OC)ccc2OC)S(=O)(=O)c2c(C)noc2C)cc1		18.4 µM (active)
CCc1ccc(-c2nn3c(C)nnc3s2)cc1NC(=O)c1ccc(-c2cccc(Cl)c2)o1	-4.36	
O=C(Nc1ccc(-c2nc3ccccc3[nH]2)cc1)c1ccncc1	-9.06	
[O-][n+]1ccc(OCc2ccccc2)cc1	3.6	
CCN1CCN(C(c2ccc(C)cc2)c2c(O)cc(C)n(Cc3ccco3)c2=O)CC1 (centres undefined)	6.42	
CC(O)(c1cccc(F)c1)c1nc(-c2ccc3c(c2)OCO3)cs1 (centres undefined)	0	
CCS(=O)(=O)N1CCC(n2c(C)nc3cccnc32)CC1	6.58	
CCOCCCNC(=O)c1c(NC(=O)Cc2coc3c(C)c(C)ccc23)sc2c1CCC2	6.28	
Cc1ccc(C2CCN(C(=S)Nc3cccc(Cl)c3)C2)cc1 (centres undefined)	3.93	
O=C(COC(=O)c1ccccc1O)NCc1ccco1	10.9	
Cc1cc(/C=C2/SC(=O)N(CC(=O)OC(C)C)C2=O)c(C)n1C	-8.03	
CCC(C(=O)Nc1cc(OC)ccc1OC)n1c(=O)c(C(F)(F)F)nc2ccccc21 (centres undefined)	7.88	
O=C(Cn1ncc(N2CCCC2)c(Br)c1=O)c1ccc(Cl)cc1	-13.7	
Cc1ccc(S(=O)(=O)C2(S(=O)(=O)c3ccc(C)cc3)CCCC2)cc1		6.51 µM (active)
CCc1ccc(Sc2cc(C(=O)NCCCOC(C)C)c3ccccc3n2)cc1	-1.08	
Cc1ccccc1C(=O)Nc1sc2c(c1C(=O)N1CCC(C)CC1)CCCC2	-11.4	
CSc1ccc(CCNC(=O)c2cc(C)nc3c2c(C)nn3-c2cccc(F)c2)cc1	1.14	

Compound	activity change, negative = cytotoxic [%]	Potency
COc1ccc(/C=C2/CCCc3ccccc3C2=O)cc1		0.651 µM (active)
COC(=O)c1ccc(NC(=O)c2cnn(-c3ccc(Cl)cc3)c2C2CCN(C(=O)OC(C)(C)C)CC2)cc1	5.93	
CCN(CCCNC(=O)c1c(C)oc2ncn(CC(C)C)c(=O)c12)Cc1ccccc1	1.99	
CCCCCn1c(CCCNC(=O)c2ccccc2OC)nc2ccccc21	1.41	
COc1cccc(C(=O)NC2(C(F)(F)F)C(=O)Nc3c2c(=O)[nH]c(=O)n3-c2ccc(C)cc2)c1 (centres undefined)	1.04	
Cc1ccc(OCCn2c(CNc3ccccc3C)nc3ccccc32)cc1	2.01	
O=S1(=O)CCOC[C@H](CC2CCCCC2)N1Cc1ccc(F)cc1		16.4 µM (active)
CC1CCCCN1CC(=O)N1CCCc2c1c(=O)oc1ccc(OCc3ccccc3)cc21 (centres undefined)	-3.44	
COc1cc(NS(=O)(=O)c2ccc3ccccc3c2)c2ncccc2c1		6.51 µM (active)
Cc1cc(Cl)ccc1NC(=S)N1CCC(C(N)=O)(N2CCCCC2)CC1	2.27	
COc1ccc2c(c1)c(N1CCCC1=O)c(C(=O)Nc1ccc(OC)c(Cl)c1)n2C	-21.1	
CCOc1ccc(NC(=O)c2cn(C3CCCCC3)c(=O)c3c2c2ccccc2n3C)cc1	-1.1	
CCc1cc2c(NC(Cc3ccccc3)C(=O)O)ncnc2s1 (centres undefined)	16.8	
Oc1ccc2ccccc2c1N=Nc1nccs1		14.6 µM (active)
CCOc1ccccc1N1CCN(C(=O)c2ccc3[nH]c(C)c(C)c3c2)CC1		8.2 µM (active)
CC1=C(C)CC(C(=O)NNC(=O)c2ccccc2O)C(C(=O)O)C1 (centres undefined)	0	
O=C(NNC(=O)c1cc(S(=O)(=O)N2CCCCC2)ccc1Cl)c1ccccc1O	-19.1	
C/C(=N\Nc1ccc(Cl)nn1)c1ccccc1O		14.6 µM (active)
Cc1cc(C)cc(NC(=O)CCS(=O)(=O)c2cc3c4c(c2)CCN4C(=O)CC3)c1	-8.73	
CCOC(=O)c1ccc(NC(=O)c2ncn(-c3ccccc3)n2)cc1	-18.2	
CCCCC(CCCC)c1ccc(C=Nc2ccc(/C=C/c3ccnc4ccccc34)cc2)cc1	0	
COc1ccccc1CNC(=O)CCn1c(=O)sc2ccccc21	2.78	
CCCC1=Nc2cc(C(=O)NCc3ccco3)ccc2Sc2ccccc21		5.8 µM (active)
COC(=O)c1c(C)oc(C)c1S(=O)(=O)NCc1ccc(Cl)cc1	-8.99	
O=c1cc(-c2ccccc2)[nH]c2cc(F)ccc12		1.64 µM (active)

Compound	activity change, negative = cytotoxic [%]	Potency
Cc1ccc([N+](=O)[O-])cc1S(=O)(=O)N1CCCN(C)CC1	13.9	
Cc1csc2nc(COc3ccc(NC(=O)COc4ccccc4)cc3)cc(=O)n12	0.478	
CN(C)C1CN(Cc2cn(Cc3ccccc3)nn2)S(=O)(=O)C1 (centres undefined)	12.6	
COc1ccc(Cl)cc1NC(=O)C1CC(=O)N(c2ccc(F)cc2)C1 (centres undefined)	0.372	
CCCOC(=O)c1[nH]c2c(c1C)C(=O)CC(c1cccs1)C2 (centres undefined)		0.651 µM (active)
Cc1cc(C)c2oc(C(=O)Nc3ccc(S(=O)(=O)N(C)c4ccccc4)cc3)cc(=O)c2c1	4.69	
COc1ccccc1C(=O)NCCn1cc(SCc2ccccc2Cl)c2ccccc21	-13.7	
COc1ccccc1CNS(=O)(=O)c1cc(Br)cc2c1N(C(C)=O)C(C)C2 (centres undefined)	-14.7	
CCOc1ccccc1NC(=O)Cn1nnc(C(=O)NCc2cccs2)c1N		0.259 µM (active)
O=C1/C(=C\c2ccc([N+](=O)[O-])cc2)CS(=O)(=O)C/C1=C/c1ccc([N+](=O)[O-])cc1		1.46 µM (active)
Cc1nc2nc(NCc3cccc(Br)c3)[nH]n2c(=O)c1Cc1ccccc1	-16.3	
Cc1nn(C(C)C(=O)NCCc2ccccc2)c(=O)c2c1sc1ccccc12 (centres undefined)	3.29	
Cc1ccc(CC2(C)C(=O)Nc3ccc(OC(F)(F)F)cc32)cc1 (centres undefined)	0	
O=C1CCCN1C(=O)COc1ccc([N+](=O)[O-])cc1	-1.51	
Cc1ccc2nc(CN3CCN(S(=O)(=O)c4ccc(C)c(C)c4)CC3)oc2c1	5.7	
COc1ccc(Cl)cc1NC(=O)CN(C)C(=O)c1cc(-c2cccs2)nn1-c1ccccc1		20.6 µM (active)
CCCC(=O)Nc1nc2ccc(NC(=O)c3c(F)c(F)c(OC)c(F)c3F)cc2s1		2.59 µM (active)
CCCCn1cc(S(=O)(=O)c2ccc(OCC)cc2)c(=O)c2cc(OC)c(OC)cc21	3.26	
Cc1ccc(NC(=O)c2cc(S(=O)(=O)NCCC3=CCCCC3)ccc2F)cc1C		16.4 µM (active)
Cc1cccc(NC(=O)CSc2nc3c([nH]c4ccccc43)c(=O)n2-c2cc(C)cc(C)c2)c1	9.13	
O=C(CSc1ccsc1[N+](=O)[O-])N1CCCCC1		18.4 µM (active)
COc1cccc(-c2nc(S(=O)(=O)c3ccc(C)cc3)c(NCc3ccccc3)o2)c1	-8.2	
COc1cc2c(-c3ccc4c(c3)OCO4)c(-c3ccsc3)oc(=O)c2cc1OC	-11.2	
COCCn1c(CCC(=O)Nc2cc(C)ccc2C)nc2cccnc21	7.34	
CC(C)c1cc(C(=O)O)n[nH]1	19.1	

Compound	activity change, negative = cytotoxic [%]	Potency
COc1ccccc1N1CC(C(=O)Nc2ccc(S(=O)(=O)N3CCOCC3)cc2)CC1=O (centres undefined)	8.27	
COc1cc(C(=O)NCC(c2ccc(Cl)cc2)N2CCOCC2)cc(OC)c1OC (centres undefined)	8.9	
COc1ccccc1OCc1ccc(C(=O)NC(C)c2ccccc2)o1 (centres undefined)	-14.5	
CCOc1ccc(NC(=O)C(=O)NCCc2csc3nc(-c4ccccc4F)nn23)cc1	7.86	
Cc1ccc(CNC(=O)CCC(=O)N2Cc3ccccc3Oc3ncccc32)cc1	-0.423	
CC(=O)c1cccc(Nc2ccc3cc(S(=O)(=O)N4CCC(C)CC4)ccc3n2)c1	-15.4	
COC(=O)c1sccc1S(=O)(=O)N(CC(=O)Nc1ccc(C)c(F)c1)c1ccc(C)c(C)c1	-20	
COc1cc(Cl)c(NC(=O)CC(C)S(=O)(=O)c2cc3c(cc2C)NC(=O)CO3)c(OC)c1 (centres undefined)	-1.47	
COc1ccc(S(=O)(=O)n2nc(C)c(S(=O)(=O)N3CCCCCC3)c2C)cc1	16.2	
CCC(=O)Nc1cccc(-c2nc3cc(C)ccc3o2)c1	-5.02	
Cc1ccc2oc(C(=O)Nc3ccc(S(=O)(=O)N4CCCCCC4)cc3)cc(=O)c2c1	25.6	
COc1cccc(CNC(=O)C2CCN(S(=O)(=O)c3ccc4c(ccn4C)c3)CC2)c1	6.47	
Cc1cccc(NS(=O)(=O)c2ccc(-c3cnc(C4CC4)o3)cc2)c1		1.46 µM (active)
Cc1ccc(C(=O)N/C(=C/c2ccc(-c3cccc([N+](=O)[O-])c3)o2)C(=O)NCCCN(C)C)cc1	23	
N#CC1=C(N)Oc2cc(O)ccc2C1C1CCCCC1 (centres undefined)	0	
COc1cc(NC(=O)c2nn(-c3ccc(C)cc3)c(=O)c3c2c2ccccc2n3C)cc(OC)c1OC	5.86	
CNC(=O)c1cccc2nc3ccccc3nc12		16.4 µM (active)
CCOC(=O)c1ccc(-c2ccc(/C=C(\C#N)C(=O)Nc3ccc(C)cc3)o2)cc1	10.4	
COc1ccc(CNC(=O)c2ccc3c(O)c(S(=O)(=O)c4ccccc4)c(=O)[nH]c3c2)cc1	3.06	
Cc1cc(-c2ccc(C)c(S(=O)(=O)N3c4ccccc4CC3C)c2)on1 (centres undefined)		14.6 µM (active)
O=C(Nc1ccccc1Cl)c1ccccc1S(=O)(=O)c1ccccc1[N+](=O)[O-]	7.37	
CCOc1ccc(NC(=O)Cn2cc(C(=O)c3ccc(C)cc3)c(=O)c3cc4c(cc32)OCCO4)cc1	-2.29	
COc1cccc(OCC(=O)NNC(=O)c2cnccn2)c1	9.62	
CCOc1ccc(-n2c(SCC(=O)Nc3cc(C(=O)O)ccc3Cl)nc3ccccc3c2=O)cc1	-4.78	
